# Test results taken from PubChem BioAssay (NCATS).
# Inconclusive results are not listed. A number with no mark means an inactive call. The source made the active and inactive calls. Calls come from the whole dose curve; as a rule, active = well fitted inhibition curve with a large enough effect; inconclusive = small, poorly fitted or top-dose-only effect; inactive = flat fitted curve, though single readings scatter.
# Assays:
# Assay in all cases: Cytotoxic Profiling of Annotated Libraries Using Quantitative High-Throughput Screening (AID 1296008); note: nearly all actives have a fitted effect of over 60% in size
# Conditions in all cases: Five cell lines viability, CellTiter-Glo ATP luminescence, 48-72 h; max response: hits give low values
# [1] = tested on: CRL-7250
# Outline: (§1)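 Cells exposed to compounds for 48 or 72 hr at 37 degrees Celsius. Viability read as ATP-coupled luminescence with CellTiter-Glo after 10 min at room temperature.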
# [2] = tested on: HaCat
# Outline: as §1
# [3] = tested on: KB-3-1
# Outline: as §1
# [4] = tested on: NIH3T3
# Outline: as §1
# % is set by controls: 0 for no effect and ±100 for the full control effect; potency is the fitted concentration of half-maximal effect.
structure (smiles),measurement,setting,value
CC1=C(C(=O)OC2CCCCC2)C(c2ccc([N+](=O)[O-])cc2)C2=C(CC(C)(C)CC2=O)N1 (centres undefined),max response,[1],1.32%
same,max response,[2],-9.38%
same,max response,[3],-12%
same,max response,[4],-3.56%
COc1ccc(C2(CNC(=O)c3ccc(NC(=O)c4ccco4)cc3)CCOCC2)cc1,max response,[1],-30.6%
same,max response,[2],-26.6%
same,max response,[3],8.83%
Nc1nc2c(ncn2C2OC3COP(=O)(O)OC3C2O)c(=O)[nH]1 (centres undefined),max response,[1],-27.3%
same,max response,[2],-25.5%
same,max response,[3],9.92%
CC(=O)O[C@H]1CC(C)(C)CC2[C@]13CO[C@@]21CCC2[C@@]4(C)CC[C@H](O[C@@H]5OC[C@H](O[C@@H]6O[C@H](CO)[C@@H](O)[C@H](O)[C@H]6O[C@@H]6OC[C@@H](O[C@@H]7O[C@H](CO)[C@@H](O)[C@H](O)[C@H]7O)[C@H](O)[C@H]6O)[C@H](O)[C@H]5O[C@@H]5O[C@H](CO)[C@@H](O)[C@H](O)[C@H]5O)[C@@](C)(CO)C4CC[C@@]2(C)[C@]1(C)C[C@H]3O (some centres undefined),Potency,[1],2.19 µM (active)
same,max response,[2],2.18%
same,max response,[3],-6.99%
C=CC(=O)N1CCC[C@@H](n2nc(-c3cccc(C(=O)Nc4ccc(C(C)C)c(C)c4)c3)c3c(N)ncnc32)C1,Potency,[1],20.6 µM (active)
same,Potency,[2],16.4 µM (active)
same,max response,[3],-9.98%
COC(CCc1ccc(O)cc1)CC(=O)CCc1ccc(O)cc1 (centres undefined),max response,[1],3.53%
same,max response,[2],-18.6%
same,outcome,[3],inactive
O=C(Nc1ccc(-c2ccc(Cl)c(Cl)c2)cc1)C1=C(O)c2ccccc2S(=O)(=O)N1,outcome,[1],inactive
same,max response,[2],-6.44%
same,max response,[3],-12.4%
O=C(NCc1ccccc1-c1ccccc1C(=O)NCCc1ccccn1)OCc1ccccc1,max response,[1],2.09%
same,max response,[2],-7.21%
same,max response,[3],8.57%
same,max response,[4],0.337%
C[C@@H]1O[C@@H](O[C@H]2[C@@H](OC(=O)[C@]34CCC(C)(C)CC3C3=CCC5[C@@]6(C)C[C@H](O)[C@H](O[C@@H]7O[C@H](CO)[C@@H](O)[C@H](O)[C@H]7O[C@@H]7OC[C@@H](O)[C@H](O)[C@H]7O)[C@@](C)(C(=O)O)C6CC[C@@]5(C)[C@]3(C)CC4)OC[C@H](O)[C@@H]2O)[C@H](O)[C@H](O)[C@H]1O[C@@H]1OC[C@@H](O)[C@H](O)[C@H]1O (some centres undefined),max response,[1],4.52%
same,max response,[2],-2.16%
same,Potency,[3],2.45 µM (active)
same,max response,[4],1.11%
COc1cccc(CN(C(=O)CC(C)(C)C)[C@H]2C[C@H](C(=O)N3CCNCC3)N(Cc3ccc4c(c3)OCO4)C2)c1,outcome,[1],inactive
same,max response,[2],-6.86%
same,outcome,[3],inactive
CCO[C@H]1CN(C2CCC(O)(c3ccc4c(c3)OCO4)CC2)C[C@@H]1NC(=O)CNC(=O)c1cccc(C(F)(F)F)c1 (some centres undefined),max response,[1],1.15%
same,max response,[2],1.49%
same,max response,[3],7%
CCCCCc1ccc(/C=C/C(=O)Nc2cc(Cl)ccc2C(=O)O)cc1,max response,[1],-6.38%
same,max response,[2],-35.2%
same,max response,[3],-3.71%
O=C(NCCN1CCC(n2c(=O)[nH]c3ccccc32)CC1)c1ccc2ccccc2c1,max response,[1],1.03%
same,max response,[2],-42.4%
same,max response,[3],-2.44%
C=CC(=O)N1CCCC(n2nc(-c3ccc(Oc4ccccc4)cc3)c3c(N)ncnc32)C1 (centres undefined),max response,[1],3.87%
same,Potency,[2],1.3 µM (active)
same,max response,[3],-21.4%
COc1ccc(-c2c(C)nn3c(NCCN4CCOCC4)cc(C)nc23)cc1OC,max response,[1],-19%
same,max response,[2],-11.4%
same,outcome,[3],inactive
C=CC1(C)CC(O)C(C(=C)C(=O)OC)C(O)C1C(=C)CO (centres undefined),max response,[1],-28%
same,max response,[2],-2.8%
same,max response,[3],0.16%
same,max response,[4],-4.78%
CC(=O)N[C@H]1[C@H](O[C@H]2CC[C@@]3(C)C(CC[C@]4(C)C3CC=C3C5CC(C)(C)CC[C@]5(C(=O)O)C(O)C[C@]34C)C2(C)C)O[C@H](CO[C@@H]2O[C@H](C)[C@H](O)[C@H](O)[C@H]2O[C@@H]2OC[C@@H](O)[C@H](O)[C@H]2O)[C@@H](O)[C@@H]1O (some centres undefined),max response,[1],-3.47%
same,max response,[2],-18.2%
same,max response,[3],3.32%
CCOC(=O)c1cnn(-c2ccccc2)c1NC(=O)c1cc2nc(-c3ccco3)cc(C(F)(F)Cl)n2n1,max response,[1],-4.16%
same,max response,[2],3.78%
same,max response,[3],6.18%
C=C1/C(=C/C=C2\CCC[C@]3(C)[C@@H]([C@H](C)/C=C/[C@H](O)C4CC4)CC[C@@H]23)C[C@@H](O)C[C@@H]1O,max response,[1],-7.4%
same,max response,[2],-5.44%
same,max response,[3],7.77%
Cc1cnn(-c2ccccc2)c1NC(=O)COCc1ccccc1,max response,[1],-16.8%
same,max response,[2],3.62%
same,max response,[3],3.83%
CN(C)[C@@H]1CCc2[nH]c3ccc(NC(=O)c4ccc(F)cc4)cc3c2C1,max response,[1],-12.5%
same,max response,[2],-11.8%
same,max response,[3],1.75%
COc1ccc(CN2CCN(CCCSc3cc(C(C)(C)C)c(O)c(C(C)(C)C)c3)CC2)c(OC)c1OC,outcome,[1],inactive
same,max response,[2],-2%
same,outcome,[3],inactive
same,max response,[4],4.43%
CCN(CCNC(=O)Nc1ccccc1Br)c1cccc(C)c1,max response,[1],-1.67%
same,max response,[2],0.35%
same,max response,[3],2.25%
CN1CCN(c2ccc(OC(F)(F)F)c(Nc3ncc4c(n3)-c3c(c(C(N)=O)nn3CCO)CC4)c2)CC1,max response,[1],-11.3%
same,Potency,[2],0.259 µM (active)
same,Potency,[3],0.0366 µM (active)
COc1ccc2cc3c(NC(=O)c4ccco4)nn(C)c3nc2c1,max response,[1],-20.9%
same,max response,[2],-26.7%
same,Potency,[3],13 µM (active)
CC(=O)OC1C(OC(=O)c2ccccc2)C2C(C)(C)CCC(OC(C)=O)C2(C)C23CCC(C)(C2)C(=O)CC13 (centres undefined),outcome,[1],inactive
same,max response,[2],-16.6%
same,max response,[3],6.15%
same,outcome,[4],inactive
O=[N+]([O-])c1cn2c(n1)OC[C@@H](OCc1ccc(-c3ccc(OC(F)(F)F)cc3)nc1)C2,max response,[1],2.36%
same,max response,[2],-7.6%
same,max response,[3],-0.53%
same,max response,[4],-0.0728%
CC(C)(C)C1CCN(C(=O)n2ncc(C(O)(c3ccccc3)c3ccccc3)n2)CC1,outcome,[1],inactive
same,max response,[2],-7.63%
same,max response,[3],-15.2%
COc1ccc(NC(=O)c2ccc(C(=N)N(C)C)cc2)c(C(=O)Nc2ccc(Cl)cn2)c1,max response,[1],3.5%
same,max response,[2],-16.4%
same,max response,[3],2.86%
NCCOc1cc(C(=O)Nc2cc(OCCN)c3ccccc3n2)nc(C(=O)Nc2cc(OCCN)c3ccccc3n2)c1,Potency,[1],7.31 µM (active)
same,Potency,[2],2.63 µM (active)
same,Potency,[3],16.4 µM (active)
Cc1cccc(C#Cc2cc(F)cc(C#N)c2)n1,max response,[1],-2.01%
same,max response,[2],-1.48%
same,max response,[3],2.45%
C[C@H]1CC[C@@]2(OC1)O[C@H]1CC3C4CC[C@H]5C[C@@H](O)CC[C@]5(C)C4=CC(=O)[C@]3(C)[C@H]1[C@@H]2C (some centres undefined),outcome,[1],inactive
same,max response,[2],-3.38%
same,max response,[3],0.81%
same,outcome,[4],inactive
CCCc1cc(C)n(C)c(=O)c1CN(C)C(=O)c1cc(-c2ccc(N3CCN(C(C)C)CC3)nc2)cc2c1cnn2C(C)C,max response,[1],-1.11%
same,max response,[2],1.32%
same,max response,[3],4.77%
same,outcome,[4],inactive
Fc1ccc(-c2nc(-c3c(F)cccc3F)[nH]c2-c2ccncc2)cc1,max response,[1],-5.53%
same,max response,[2],-17.9%
same,max response,[3],3.89%
COc1ccccc1C(=O)Nc1cccc(NC(=O)c2cccc(C)c2)c1,max response,[1],-5.11%
same,max response,[2],3.09%
same,max response,[3],4.14%
CN(C)C(=O)Nc1cc(-c2ccccc2)ccc1N(C)C,max response,[1],-26.2%
same,max response,[2],-16%
same,max response,[3],-8.42%
Cc1ccc(C2(C(=O)N3CCC(n4nc(-c5ccccc5)oc4=O)CC3)CC2)cc1,max response,[1],-18.3%
same,max response,[2],-7.48%
same,max response,[3],-8.37%
same,max response,[4],-1.74%
CC(C)c1ccc(NC(=O)Cn2cnc3c2c(=O)n(C)c(=O)n3C)cc1,outcome,[1],inactive
same,max response,[2],-14.6%
same,max response,[3],2.05%
same,max response,[4],-6.55%
COCC(c1ccc(C(F)(F)F)cc1)N1CCN(C2(C)CCN(C(=O)c3c(C)ncnc3C)CC2)CC1C (centres undefined),max response,[1],4.87%
same,max response,[2],-10.9%
same,max response,[3],8.07%
same,outcome,[4],inactive
C[C@H](Nc1cc2c(-c3ccc4c(c3)OCO4)noc2cn1)c1ccccc1,max response,[1],3%
same,max response,[2],-9.56%
same,outcome,[3],inactive
same,max response,[4],-4.93%
CCCCc1ccc(NS(=O)(=O)c2ccc(F)cc2)cc1,outcome,[1],inactive
same,max response,[2],-1.98%
same,max response,[3],4.06%
same,outcome,[4],inactive
C[C@@H](NC(=O)[C@H](O)c1cc(F)cc(F)c1)C(=O)N[C@@H]1C(=O)N(C)c2ccccc2-c2ccccc21,max response,[1],0.116%
same,max response,[2],-11.4%
same,max response,[3],5.92%
same,max response,[4],-0.195%
CC1(C)CC[C@]23CO[C@@]4(CCC5[C@@]6(C)CC[C@H](O[C@@H]7OC[C@H](O[C@@H]8O[C@H](CO)[C@@H](O)[C@H](O)[C@H]8O[C@@H]8OC[C@@H](O)[C@H](O)[C@H]8O)[C@H](O)[C@H]7O)[C@@](C)(CO)C6CC[C@@]5(C)[C@]4(C)CC2=O)[C@@H]3C1 (some centres undefined),max response,[1],-12.4%
same,max response,[2],2.87%
same,outcome,[3],inactive
same,max response,[4],-14.1%
Cn1cc(-c2ccc(S(=O)(=O)n3ccc(/C=C/C(=O)Nc4ccccc4N)c3)cc2)cn1,Potency,[1],9.2 µM (active)
same,max response,[2],-149%
same,Potency,[3],1.46 µM (active)
same,Potency,[4],4.61 µM (active)
